Source: PubChem BioAssay (NCATS)
Results filed as inconclusive are left out. Where a call stands in place of a potency, no number is given. Activity calls are given as the source filed them. Calls follow the shape of the dose curve; as a rule, active = well fitted inhibition curve with a large enough effect; inconclusive = small, poorly fitted or top-dose-only effect; inactive = flat fitted curve, though single readings scatter.

The compounds below were run on Zika virus NS2B-NS3 protease (assay: Primary screen GU AMC qHTS for Zika virus inhibitors (AID 1347154; also: nearly all actives have a fitted effect of over 70% in size)). Settings: Zika NS2B-NS3 unlinked protease, AMC fluorogenic substrate; series mostly up to 54.1 µM.
Procedure, shortened: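 Unlinked Zika NS2B hydrophilic domain–NS3 protease complex at 25 nM in 10 mM Tris-HCl pH 8.0, 0.01% Tween 20, with an AMC peptide substrate. Fluorescence change (340/450 nm) over 15 min at room temperature, normalized to controls, fitted to 4-parameter Hill.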
For `C/C=C1\[C@H]2C=C(C)C[C@]1(N)c1ccc(=O)[nH]c1C2`, the Potency was “inactive”. With `C=CCNC(N)=S` the Potency was “inactive”. In the case of `CN(C(=O)c1c(O)c2ccccc2n(C)c1=O)c1ccccc1`, the Potency is reported as “inactive”. `Cc1cccc(Nc2ccccc2C(=O)O)c1C` was tested, and the Potency was “inactive”. In the case of `CCCCOC(=O)c1ccc(N)cc1`, the Potency is reported as “inactive”. With `CN1C(=O)CC(c2ccccc2)C1=O` (configuration not stated) the Potency was “inactive”. `COc1ccccc1OCC(O)CO` (configuration not stated) was tested, and the Potency was “inactive”. `COC(=O)c1ccccc1C(=O)c1ccc(OCCN2CCCCC2)cc1` was tested, and the Potency was “inactive”. `CC1CC(OC(=O)c2ccccc2O)CC(C)(C)C1` (configuration not stated) was tested, and the Potency was “inactive”. `CCCCCCCCCCCCCCCCN` was tested, and the Potency was “inactive”. `NC(N)=NS(=O)(=O)c1ccc(N)cc1` was tested, and the Potency was “inactive”. For `NS(=O)(=O)c1cc2c(cc1C(F)(F)F)NCNS2(=O)=O`, the Potency was “inactive”. `O=C(OOC(=O)c1ccccc1)c1ccccc1` was tested, and the Potency was “inactive”. In the case of `CC(=O)Oc1cccc(C)c1`, the Potency is reported as “inactive”. With `Cc1cc(NC(=O)C2=C(O)c3ccccc3S(=O)(=O)N2C)no1` the Potency was “inactive”. With `NCC1CCC(C(=O)Oc2ccc(CCC(=O)O)cc2)CC1` (configuration not stated) the Potency was “inactive”. For `CCOC(=O)c1cccnc1`, the Potency was “inactive”. `CC(=O)N(CC(O)CO)c1c(I)c(C(=O)NCC(O)CO)c(I)c(C(=O)NCC(O)CO)c1I` (configuration not stated) was tested, and the Potency was “inactive”. For `NC(=O)NS(=O)(=O)c1ccc(N)cc1`, the Potency was “inactive”. In the case of `COc1ccc(Cc2cnc(N)nc2N)cc1OC`, the Potency is reported as “inactive”. For `C/C=C/C(=O)N(CC)c1ccccc1C`, the Potency was “inactive”. `CCCOC(=O)c1ccc(N)cc1` was tested, and the Potency was “inactive”. `NC(=O)NC1NC(=O)NC1=O` (configuration not stated) was tested, and the Potency was “inactive”. In the case of `CC(C)CCCC(C)CCCC(C)CCCCC(C)CCCC(C)CCCC(C)C` (configuration not stated), the Potency is reported as “inactive”. For `Cc1cc(=O)[nH]c(=S)[nH]1`, the Potency was “inactive”. In the case of `CC[C@]12CCCN3CCc4c(n(c5ccccc45)[C@@](O)(C(=O)OC)C1)[C@@H]32`, the Potency is reported as “inactive”. For `NS(=O)(=O)c1cc(-c2nn[nH]n2)c(NCc2cccs2)cc1Cl`, the Potency was “inactive”. In the case of `CN[C@@H]1[C@@H](O)[C@@H](O[C@@H]2[C@H](O)[C@H](O[C@H]3OC(CN)=CC[C@H]3N)[C@@H](N)C[C@H]2N)OCC1(C)O` (some centres not stated), the Potency is reported as “inactive”. `CNc1c2c(nn1C)CCCC2` was tested, and the Potency was “inactive”. `NC(=O)N[C@@H](CCC(=O)O)C(=O)O` was tested, and the Potency was “inactive”. For `Cc1onc(-c2ccccc2)c1-c1ccc(S(N)(=O)=O)cc1`, the Potency was “inactive”. With `COc1ccc(C(=O)N2CCN(CC(=O)N3CCOCC3)CC2)cc1` the Potency was “inactive”. `CCCCCCCC(=O)OCC(O)CO` (configuration not stated) was tested, and the Potency was “inactive”. In the case of `O=C(CN1CCNCC1)NC1CCCCC1`, the Potency is reported as “inactive”. With `CCN1CC(CCN2CCOCC2)C(c2ccccc2)(c2ccccc2)C1=O` (configuration not stated) the Potency was “inactive”. In the case of `C[C@H]1COc2c(C3(N)CC3)c(F)cc3c(=O)c(C(=O)O)cn1c23`, the Potency is reported as “inactive”. For `CCN(CC)CCOC(=O)C(c1ccccc1)c1ccccc1`, the Potency was “inactive”.
